From the supplement of paper PMC11732987, “Enantioselective OTUD7B fragment discovery through chemoproteomics screening and high-throughput optimisation” (Communications Chemistry, 2025)

Tests used:
Assay in all cases: log2 ratio of Biotin-Ahx-Ub-VS probe labelling (fragment/DMSO); higher = less target engagement (more negative = stronger competition), active = hit call of the paper (q ≤ 0.05, log2 ratio ≤ -1)
Settings in all cases: compound concentration: 200 uM; treatment time: 3 h
[1] = molecular target: T1, USP19 (UniProt O94966)
T1 sequence (whole entry): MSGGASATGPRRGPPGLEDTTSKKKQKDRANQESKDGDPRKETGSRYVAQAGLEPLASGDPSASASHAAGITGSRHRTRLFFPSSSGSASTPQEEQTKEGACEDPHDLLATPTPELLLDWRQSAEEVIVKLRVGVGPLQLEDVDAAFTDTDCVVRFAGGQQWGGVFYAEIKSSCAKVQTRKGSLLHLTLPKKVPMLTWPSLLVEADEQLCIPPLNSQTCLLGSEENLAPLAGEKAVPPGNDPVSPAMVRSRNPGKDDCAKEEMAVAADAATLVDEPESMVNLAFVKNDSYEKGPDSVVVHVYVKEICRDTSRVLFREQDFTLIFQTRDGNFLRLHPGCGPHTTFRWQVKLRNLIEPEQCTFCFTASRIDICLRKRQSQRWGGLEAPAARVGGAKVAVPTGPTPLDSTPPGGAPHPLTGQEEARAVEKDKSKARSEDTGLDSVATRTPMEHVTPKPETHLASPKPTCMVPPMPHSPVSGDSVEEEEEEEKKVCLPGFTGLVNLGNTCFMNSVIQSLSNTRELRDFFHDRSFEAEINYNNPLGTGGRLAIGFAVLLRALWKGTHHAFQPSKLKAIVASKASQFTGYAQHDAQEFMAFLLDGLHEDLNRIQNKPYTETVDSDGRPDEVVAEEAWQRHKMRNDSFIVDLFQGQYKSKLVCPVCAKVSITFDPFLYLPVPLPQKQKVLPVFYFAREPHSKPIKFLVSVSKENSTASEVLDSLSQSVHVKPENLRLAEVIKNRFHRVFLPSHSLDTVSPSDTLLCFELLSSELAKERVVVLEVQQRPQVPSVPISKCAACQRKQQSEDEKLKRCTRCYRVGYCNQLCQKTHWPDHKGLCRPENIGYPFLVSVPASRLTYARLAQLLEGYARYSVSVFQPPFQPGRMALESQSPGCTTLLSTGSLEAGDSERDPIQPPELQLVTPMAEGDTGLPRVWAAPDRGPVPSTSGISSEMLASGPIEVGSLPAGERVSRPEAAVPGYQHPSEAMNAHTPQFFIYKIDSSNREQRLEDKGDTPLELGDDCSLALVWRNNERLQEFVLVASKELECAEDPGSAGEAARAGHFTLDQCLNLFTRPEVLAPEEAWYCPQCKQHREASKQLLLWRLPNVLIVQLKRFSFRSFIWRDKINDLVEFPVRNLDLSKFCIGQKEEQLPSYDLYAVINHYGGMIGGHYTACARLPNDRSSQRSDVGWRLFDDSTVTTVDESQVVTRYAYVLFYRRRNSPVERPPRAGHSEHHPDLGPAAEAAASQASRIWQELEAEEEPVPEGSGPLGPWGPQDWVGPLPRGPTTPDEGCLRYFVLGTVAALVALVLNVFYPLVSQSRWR
Summary of the method: (§1)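 HEK293T lysate, 495 µg per sample in Tris/CHAPS/IGEPAL buffer with protease inhibitors, was treated in triplicate with fragment at 200 µM or vehicle for 3 h and then with Biotin-Ahx-Ub-VS at 0.5 µM final for 1 h. Labelled DUBs were NeutrAvidin-enriched, digested with LysC and trypsin, and run by diaPASEF LC-MS/MS. Spectronaut label-free quantities were global-median-normalised, and values are average log2 fragment/vehicle ratios by unpaired t-test on proteins with ≥2 unique peptides.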

[2] = molecular target: USP24 (UniProt Q9UPU5)
USP24, sequence (Q9UPU5 whole entry): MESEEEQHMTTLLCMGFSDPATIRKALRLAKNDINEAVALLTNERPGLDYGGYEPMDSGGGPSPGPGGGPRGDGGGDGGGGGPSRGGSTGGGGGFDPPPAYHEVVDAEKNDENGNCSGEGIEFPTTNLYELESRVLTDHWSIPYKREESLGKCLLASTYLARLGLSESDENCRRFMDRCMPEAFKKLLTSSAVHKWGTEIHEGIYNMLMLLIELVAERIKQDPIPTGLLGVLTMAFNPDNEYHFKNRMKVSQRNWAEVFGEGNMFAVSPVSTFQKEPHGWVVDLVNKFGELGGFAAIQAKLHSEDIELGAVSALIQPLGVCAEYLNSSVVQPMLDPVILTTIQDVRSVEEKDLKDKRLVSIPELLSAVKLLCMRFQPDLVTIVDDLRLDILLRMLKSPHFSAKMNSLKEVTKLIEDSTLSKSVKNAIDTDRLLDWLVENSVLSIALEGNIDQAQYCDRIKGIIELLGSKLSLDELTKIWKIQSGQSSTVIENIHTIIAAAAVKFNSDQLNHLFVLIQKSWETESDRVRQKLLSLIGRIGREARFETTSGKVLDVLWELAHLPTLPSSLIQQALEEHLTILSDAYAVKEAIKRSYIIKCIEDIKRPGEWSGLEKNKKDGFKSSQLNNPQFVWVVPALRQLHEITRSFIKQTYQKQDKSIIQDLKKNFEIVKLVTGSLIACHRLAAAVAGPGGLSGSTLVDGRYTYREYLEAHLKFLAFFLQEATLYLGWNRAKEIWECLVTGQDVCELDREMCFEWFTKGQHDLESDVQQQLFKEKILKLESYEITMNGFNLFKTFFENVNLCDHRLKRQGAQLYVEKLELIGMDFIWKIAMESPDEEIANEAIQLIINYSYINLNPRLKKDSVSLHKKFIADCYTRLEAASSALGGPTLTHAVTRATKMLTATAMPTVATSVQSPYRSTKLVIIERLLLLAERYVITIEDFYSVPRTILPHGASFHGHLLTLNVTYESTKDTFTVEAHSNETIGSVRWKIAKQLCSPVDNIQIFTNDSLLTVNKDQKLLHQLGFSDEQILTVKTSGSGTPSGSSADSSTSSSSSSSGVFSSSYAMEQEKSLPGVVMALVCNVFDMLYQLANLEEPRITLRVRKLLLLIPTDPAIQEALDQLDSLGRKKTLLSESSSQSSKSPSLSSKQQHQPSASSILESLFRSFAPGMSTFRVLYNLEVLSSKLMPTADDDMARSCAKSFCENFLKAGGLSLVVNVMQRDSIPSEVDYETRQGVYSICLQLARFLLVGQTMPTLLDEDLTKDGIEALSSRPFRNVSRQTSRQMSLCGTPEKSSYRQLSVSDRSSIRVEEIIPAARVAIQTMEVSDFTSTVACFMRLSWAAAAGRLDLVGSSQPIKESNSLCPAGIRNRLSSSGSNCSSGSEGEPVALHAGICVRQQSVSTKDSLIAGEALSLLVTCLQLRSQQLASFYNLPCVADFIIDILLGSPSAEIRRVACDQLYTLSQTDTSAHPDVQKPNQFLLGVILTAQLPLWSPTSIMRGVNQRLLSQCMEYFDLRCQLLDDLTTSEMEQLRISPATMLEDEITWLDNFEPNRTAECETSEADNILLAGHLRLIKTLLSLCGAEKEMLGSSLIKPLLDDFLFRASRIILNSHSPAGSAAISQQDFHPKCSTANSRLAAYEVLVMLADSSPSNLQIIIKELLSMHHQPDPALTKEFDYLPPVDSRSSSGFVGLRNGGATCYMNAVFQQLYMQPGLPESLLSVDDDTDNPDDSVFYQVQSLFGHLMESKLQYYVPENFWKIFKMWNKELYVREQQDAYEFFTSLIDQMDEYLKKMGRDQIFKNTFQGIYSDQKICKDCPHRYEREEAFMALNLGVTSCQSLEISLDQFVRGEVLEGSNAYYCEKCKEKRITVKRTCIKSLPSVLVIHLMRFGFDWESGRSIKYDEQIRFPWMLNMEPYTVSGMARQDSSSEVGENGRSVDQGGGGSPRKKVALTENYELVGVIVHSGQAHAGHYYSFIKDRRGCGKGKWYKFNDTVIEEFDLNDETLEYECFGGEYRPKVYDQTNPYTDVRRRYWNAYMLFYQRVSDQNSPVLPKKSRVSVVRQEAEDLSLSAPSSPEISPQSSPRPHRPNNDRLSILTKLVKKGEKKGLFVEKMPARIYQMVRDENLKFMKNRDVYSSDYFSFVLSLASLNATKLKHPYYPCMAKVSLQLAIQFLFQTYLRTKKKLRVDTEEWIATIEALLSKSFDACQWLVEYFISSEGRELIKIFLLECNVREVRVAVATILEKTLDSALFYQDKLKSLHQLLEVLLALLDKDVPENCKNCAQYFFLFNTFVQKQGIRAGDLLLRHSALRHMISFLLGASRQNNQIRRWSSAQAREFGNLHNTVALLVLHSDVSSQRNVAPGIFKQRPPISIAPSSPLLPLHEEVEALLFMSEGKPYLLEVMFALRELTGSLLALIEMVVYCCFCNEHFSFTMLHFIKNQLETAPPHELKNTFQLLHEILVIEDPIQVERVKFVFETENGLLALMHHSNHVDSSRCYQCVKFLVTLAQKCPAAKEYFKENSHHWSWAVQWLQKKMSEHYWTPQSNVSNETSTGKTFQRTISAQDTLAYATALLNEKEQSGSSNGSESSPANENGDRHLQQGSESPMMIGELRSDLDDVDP
Summary of the method: as §1

[3] = molecular target: T2, USP25 (UniProt Q9UHP3)
T2 sequence (whole entry): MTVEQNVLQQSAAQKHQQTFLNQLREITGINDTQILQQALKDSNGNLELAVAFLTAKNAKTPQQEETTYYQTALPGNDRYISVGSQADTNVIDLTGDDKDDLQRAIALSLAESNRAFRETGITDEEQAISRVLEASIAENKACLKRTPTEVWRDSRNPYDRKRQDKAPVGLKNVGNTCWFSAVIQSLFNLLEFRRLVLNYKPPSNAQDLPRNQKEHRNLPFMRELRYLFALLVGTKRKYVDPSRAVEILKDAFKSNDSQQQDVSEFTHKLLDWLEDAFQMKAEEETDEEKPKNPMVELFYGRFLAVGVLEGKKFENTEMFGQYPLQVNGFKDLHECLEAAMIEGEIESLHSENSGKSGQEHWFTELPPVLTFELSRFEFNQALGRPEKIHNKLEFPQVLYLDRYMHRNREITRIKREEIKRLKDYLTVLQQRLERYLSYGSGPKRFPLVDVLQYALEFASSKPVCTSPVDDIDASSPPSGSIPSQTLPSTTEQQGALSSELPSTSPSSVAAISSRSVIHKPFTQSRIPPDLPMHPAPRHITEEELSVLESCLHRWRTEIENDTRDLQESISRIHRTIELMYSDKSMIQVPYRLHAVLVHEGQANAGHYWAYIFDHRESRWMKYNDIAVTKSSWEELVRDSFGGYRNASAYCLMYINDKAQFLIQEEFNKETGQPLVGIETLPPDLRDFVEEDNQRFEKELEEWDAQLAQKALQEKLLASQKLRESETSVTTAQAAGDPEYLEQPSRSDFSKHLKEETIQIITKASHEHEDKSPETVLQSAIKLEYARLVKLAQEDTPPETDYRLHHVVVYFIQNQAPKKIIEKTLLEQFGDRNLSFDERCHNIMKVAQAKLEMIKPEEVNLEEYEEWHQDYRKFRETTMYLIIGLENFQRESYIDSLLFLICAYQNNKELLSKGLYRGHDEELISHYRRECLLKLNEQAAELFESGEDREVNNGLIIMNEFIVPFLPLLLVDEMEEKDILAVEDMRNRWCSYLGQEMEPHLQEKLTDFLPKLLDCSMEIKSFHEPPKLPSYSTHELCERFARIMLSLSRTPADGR
Summary of the method: as §1

[4] = molecular target: T3, USP28 (UniProt Q96RU2)
T3 sequence (whole entry): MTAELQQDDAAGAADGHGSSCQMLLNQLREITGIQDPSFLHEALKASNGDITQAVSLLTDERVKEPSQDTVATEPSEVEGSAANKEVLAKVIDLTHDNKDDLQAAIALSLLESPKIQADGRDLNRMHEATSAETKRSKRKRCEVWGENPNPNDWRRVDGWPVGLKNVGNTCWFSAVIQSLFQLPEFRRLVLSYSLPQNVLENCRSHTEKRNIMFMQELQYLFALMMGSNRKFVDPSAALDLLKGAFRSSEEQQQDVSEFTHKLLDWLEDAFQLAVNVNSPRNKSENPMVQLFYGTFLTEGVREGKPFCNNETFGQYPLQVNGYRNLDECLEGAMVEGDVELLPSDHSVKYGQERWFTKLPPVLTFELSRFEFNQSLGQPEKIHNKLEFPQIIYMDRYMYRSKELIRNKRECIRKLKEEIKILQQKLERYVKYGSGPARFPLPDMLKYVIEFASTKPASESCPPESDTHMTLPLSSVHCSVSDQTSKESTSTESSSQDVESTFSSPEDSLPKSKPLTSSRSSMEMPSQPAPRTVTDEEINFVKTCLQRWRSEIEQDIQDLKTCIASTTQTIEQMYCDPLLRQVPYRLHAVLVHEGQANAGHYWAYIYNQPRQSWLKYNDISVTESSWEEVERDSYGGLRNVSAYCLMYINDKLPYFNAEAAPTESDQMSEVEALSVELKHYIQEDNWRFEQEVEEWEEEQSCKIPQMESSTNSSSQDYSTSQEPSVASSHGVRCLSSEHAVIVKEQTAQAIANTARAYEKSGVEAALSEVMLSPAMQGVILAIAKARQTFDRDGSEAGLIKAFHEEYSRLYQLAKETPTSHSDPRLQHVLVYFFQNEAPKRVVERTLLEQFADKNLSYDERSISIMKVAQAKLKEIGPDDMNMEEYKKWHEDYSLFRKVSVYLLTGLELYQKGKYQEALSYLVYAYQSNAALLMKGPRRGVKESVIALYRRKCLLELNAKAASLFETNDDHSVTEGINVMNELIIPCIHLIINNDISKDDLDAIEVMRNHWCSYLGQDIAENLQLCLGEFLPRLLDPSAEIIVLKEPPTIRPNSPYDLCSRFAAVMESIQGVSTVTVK
Summary of the method: as §1

Measured: log2 ratio of Biotin-Ahx-Ub-VS probe labelling

CN(Cc1nc2ccccc2[nH]1)C(=O)CCl.Cl
inactive: [1] -0.0932 | [2] -0.721 | [3] 0.0889 | [4] -0.218
